Here are results for 4 compounds from PubChem BioAssay (NCATS).

Structures are written as SMILES. “And” between values parts separate entries of the source, which are not always exact repeats. Equal entries are not always repeated. Records with an inconclusive call do not appear. Where a structure was tested more than once in an assay, its records may differ in their call. The source made the active and inactive calls. Unless noted, calls come from the whole dose curve; as a rule, active = well fitted curve in the direction sought with a large enough effect; inconclusive = small, poorly fitted or top-dose-only effect, or another doubt; inactive = no such curve, though single readings can be large; an effect the other way counts as inactive or inconclusive. Peptide text beside a SMILES is read from it.

The target in experiment [1] is T1, Hexokinase-4 (Homo sapiens) + Glucokinase regulatory protein (Homo sapiens) (UniProt P35557+Q14397). Description: qHTS assay for inhibitors of recombinant human GCK-GKRP interaction: Diaphorase-coupled assay (AID 743205). A digest of the protocol: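 GST-GCK (10 nM) with FLAG-GKRP (10 nM), 5 mM glucose and 0.4 mM ATP in pH 7.6 Hepes; compounds preincubated 20 min with substrate. G6PDH/diaphorase coupling converts resazurin to resorufin, read kinetically (ex 525/em 590 nm) for 30 min.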
For orientation: In qHTS, concentration-response curves come from the screen itself.

The target of experiment [2] is T1, Hexokinase-4 (Homo sapiens) + Glucokinase regulatory protein (Homo sapiens). In words: qHTS assay for inhibitors of recombinant human GCK-GKRP interaction: ADP-Glo assay (AID 743206).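 Note: plate controls were DMSO plus enzyme for no effect and no enzyme for full effect.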 The procedure, abridged: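 GST-GCK and FLAG-GKRP (15 nM each in the dispensed mix, with 2 uM S6P) react with 0.4 mM ATP and 5 mM glucose (final) in Hepes pH 7.6 for 60 min at room temperature. ADP is measured by ADP-Glo luminescence.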

For experiment [3] the target is unchanged. In words: qHTS assay for inhibitors of recombinant human GCK-GKRP interaction: HTRF assay (AID 743207).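 Note: 0% = DMSO with GCK present and -100% = DMSO wells lacking GCK.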 A digest of the protocol: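 GST-GCK and FLAG-GKRP (5 nM each) were combined with 2 uM S6P in pH 7.1 Hepes/MgCl2/KCl/DTT buffer, then compound and anti-FLAG XL665/anti-GST K antibodies were added. After 60 min at room temperature, HTRF 665/615 nm emission was read.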

Experiment [4] can be described thus: qHTS Assay for Identifying Gametocytocidal Compounds (AID 743244).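 Note: % is set by controls: 0 for no effect and ±100 for the full control effect; actives lower the fluorescent signal which means gametocytes are killed.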 The settings on record: P. falciparum 3D7 stage III-V gametocytes, alamarBlue, 72 h; max response: stronger effect = lower value. The procedure, abridged:
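A resazurin-based viability read-out was applied to mature P. falciparum gametocytes: 72 h compound treatment, then 24 h dye incubation, with falling fluorescence signalling gametocytocidal effect.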

The nature of experiment [5]: qHTS profiling for inhibitors of Plasmodium falciparum (3D7) proliferation (AID 743322; call rule not given here;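 note: infected erythrocytes exposed to compound for 72 h before lysis; 100% = DMSO vehicle wells and 0% = 0.29 µM artemisinin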). The settings on record: P. falciparum 3D7 proliferation; at 28.7 µM (top of the series) unless noted. A digest of the protocol: (§1)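 Erythrocytes infected with P. falciparum (0.3% parasitemia, 2.5% hematocrit) incubated with compounds 72 h at 37 C, 5% CO2. Lysis with saponin/Triton buffer containing SYBR Green I, overnight at room temperature in the dark; DNA fluorescence (485/535 nm) normalised to 0.29 uM artemisinin and DMSO.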

Experiment [6] can be described thus: qHTS profiling for inhibitors of Plasmodium falciparum (DD2) proliferation (AID 743323; call rule not given here). The settings on record: lower = more inhibition; at 28.7 µM (top of the series) unless noted. A digest of the protocol:
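Parasite proliferation measured via DNA-dye fluorescence, as uninfected erythrocytes lack DNA. Cultures at 0.3% parasitemia and 2.5% hematocrit incubated 72 h with compound; signal scaled between vehicle and 0.29 uM artemisinin wells.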

Experiment [7] can be described thus: qHTS profiling of the MIPE4 collection as inhibitors of Plasmodium falciparum (3D7) proliferation (AID 743344; call rule not given here;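 note: scaled between DMSO vehicle wells and 0.29 µM artemisinin as full inhibition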). The settings on record: P. falciparum 3D7 in erythrocytes, SYBR Green DNA fluorescence, 72 h; at 28.5 µM (top of the series) unless noted. A digest of the protocol: as §1
Experiment [8] in a line: qHTS profiling of the MIPE4 collection as inhibitors of Plasmodium falciparum (DD2) proliferation (AID 743345; call rule not given here). The settings on record: P. falciparum Dd2 in erythrocytes, SYBR Green DNA, 72 h; at 28.5 µM (top of the series) unless noted. The procedure, abridged:
as §1

Experiment [9] in a line: qHTS profiling of the MIPE4 collection as inhibitors of Plasmodium falciparum (DD2) proliferation (Rep 2) (AID 743346; call rule not given here). Conditions: P. falciparum Dd2 in erythrocytes, SYBR Green DNA, 72 h; at 28.5 µM (top of the series) unless noted. The procedure, abridged:
as §1

Experiment [10] is described as follows: qHTS profiling of the MIPE4 collection as inhibitors of Plasmodium falciparum (HB3) proliferation (AID 743347; call rule not given here;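 note: plate controls were DMSO vehicle wells for no effect and artemisinin wells for full effect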). Conditions: P. falciparum HB3 in erythrocytes, SYBR Green DNA, 72 h; at 28.5 µM (top of the series) unless noted. The procedure, abridged: as §1
Experiment [11] can be described thus: High-throughput drug toxicity screening in the BPDCN cell line Gen2.2 (AID 1224824; call rule not given here;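 note: cells exposed to compounds for 48 h before reading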). Conditions: Gen2.2 BPDCN cells; at 45.8 µM (top of the series) unless noted. A digest of the protocol: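 Gen2.2 cells (500/well) in phenol red-free RPMI with 10% FBS were exposed to compounds for 48 h at 37 °C, 5% CO2. Viability was read by CellTiter-Glo luminescence and normalized to DMSO (100%) and 9.2 uM bortezomib (0%).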

Experiment [12] in a line: High-throughput drug toxicity screening in the BPDCN cell line Cal-1 (AID 1224825; call rule not given here). The settings on record: Cal-1 BPDCN cell viability, qHTS; at 45.8 µM (top of the series) unless noted. A digest of the protocol: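 500 Cal-1 cells/well, RPMI + glutamine + 10% FBS (phenol red-free); cpd added by pin tool; 48 h, 37C, 5% CO2; CTG 15 min RT, lumi read. Normalised: DMSO 100%, bortezomib 9.2 uM 0%.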

The nature of experiment [13]: qHTS assay for measurement of the activity of small molecule inhibitors on Zika virus induced Caspase-3 activity in human iPSC derived neural progenitor cells (hNPCs) (AID 1224857). Note: nearly all actives have a fitted effect of over 65% in size. Note: potency is the fitted concentration of half-maximal effect. A digest of the protocol: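 Quantitative HTS format: human iPSC neural progenitors, 1 h compound pretreatment, ZIKV 2 FFU/cell for 6 h at 37 C. Percent inhibition derived from luminescent caspase-3/7 signal between uninfected and infected controls.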

Experiment [14] in a line: qHTS assay for measurement of the activity of small molecule inhibitors on Zika virus induced Caspase-3 activity in human astrocytoma cells (AID 1224859). Note: potency is the fitted concentration of half-maximal effect. The procedure, abridged: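 Readout is luminescence from Caspase-Glo 3/7 added after a 6 h ZIKV infection (2 FFU/cell) of compound-pretreated (1 h) SNB-19 cells; data expressed as % inhibition versus uninfected and infected wells.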

Experiment [15] in a line: qHTS Screen of the MIPE 4.0 Collection Against Ewings Sarcoma (EW8) (AID 1259255).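 For viability: 100% = DMSO-treated cells and 0% = medium-only wells without cells.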 Note: nearly all actives have a fitted effect of over 35% in size. Note: potency is the fitted concentration of half-maximal effect. The procedure, abridged:
(§2)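 CellTiter-Glo luminescence after 48 h compound exposure (titration) gave viability; percent activity used DMSO-treated cells as no inhibition and medium-only wells as full inhibition. Cells grown in RPMI/5% FBS, dosed 4 h post-seeding.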

Experiment [16] is described as follows: qHTS Screen of the MIPE 4.0 Collection Against Ewings Sarcoma (TC71) (AID 1259253).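 Note: 100% = DMSO-treated cells and 0% = medium-only wells without cells; nearly all actives have a fitted effect of over 40% in size.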 The procedure, abridged: as §2
Experiment [17] can be described thus: qHTS assay for small molecule agonists of the antioxidant response element (ARE) signaling pathway measured by Nrf2-dependant transcriptional activity - cell viability counter screen (AID 720653; active = well fitted curve in the direction sought with a large enough effect in the repeat runs; an effect the other way counts as inactive or inconclusive; note: % is set by controls: 0 for no effect and ±100 for the full control effect). The settings on record: ARE-bla HepG2 viability, CellTiter-Glo ATP luminescence, 16 h; max response: stronger effect = lower value. A digest of the protocol: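 Cytotoxicity counter screen: intracellular ATP quantified by CellTiter-Glo luminescence in the same ARE-bla HepG2 plates, after 16 h compound exposure and a 2 h beta-lactamase substrate step.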

A short description of experiment [18]: qHTS assay for cell viability of HEK293 cells (AID 743288). Note: % is set by controls: 0 for no effect and ±100 for the full control effect; nearly all actives have a fitted effect of over 50% in size. The settings on record: ATP luminescence (CellTiter-Glo), 18 h; max response: stronger effect = lower value. A digest of the protocol:
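Parental HEK293 cells were seeded at 2,000 cells/well, rested at least 5 h at 37 C, then exposed to compounds in DMSO for 18 h at 37 C. Viability was read as ATP-dependent luciferase luminescence after 30 min at room temperature.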

The nature of experiment [19]: qHTS assay for cell viability of the p53RE-bla HCT-116 cell line (AID 743292). Note: % is set by controls: 0 for no effect and ±100 for the full control effect; nearly all actives have a fitted effect of over 55% in size. The procedure, abridged: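 In this qHTS counter-screen, metabolically competent p53RE-bla HCT-116 cells were counted via their ATP content. Compounds were applied for 16 h at 37 C and luciferase-coupled luminescence was measured.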

T1 sequence (P35557 whole entry, looked up): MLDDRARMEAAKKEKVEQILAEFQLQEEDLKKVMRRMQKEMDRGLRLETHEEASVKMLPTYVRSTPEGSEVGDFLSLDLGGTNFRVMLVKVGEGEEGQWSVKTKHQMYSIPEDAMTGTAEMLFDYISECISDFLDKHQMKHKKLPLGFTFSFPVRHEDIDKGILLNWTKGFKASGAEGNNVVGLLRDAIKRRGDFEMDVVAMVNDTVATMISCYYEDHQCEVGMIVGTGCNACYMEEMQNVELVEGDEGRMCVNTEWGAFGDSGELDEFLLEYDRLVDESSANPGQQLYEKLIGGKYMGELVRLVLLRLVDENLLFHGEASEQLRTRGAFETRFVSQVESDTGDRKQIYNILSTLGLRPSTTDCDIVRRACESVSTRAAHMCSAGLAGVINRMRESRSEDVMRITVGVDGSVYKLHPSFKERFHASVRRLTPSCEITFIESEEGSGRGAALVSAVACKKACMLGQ
T1 sequence (Q14397 whole entry, looked up): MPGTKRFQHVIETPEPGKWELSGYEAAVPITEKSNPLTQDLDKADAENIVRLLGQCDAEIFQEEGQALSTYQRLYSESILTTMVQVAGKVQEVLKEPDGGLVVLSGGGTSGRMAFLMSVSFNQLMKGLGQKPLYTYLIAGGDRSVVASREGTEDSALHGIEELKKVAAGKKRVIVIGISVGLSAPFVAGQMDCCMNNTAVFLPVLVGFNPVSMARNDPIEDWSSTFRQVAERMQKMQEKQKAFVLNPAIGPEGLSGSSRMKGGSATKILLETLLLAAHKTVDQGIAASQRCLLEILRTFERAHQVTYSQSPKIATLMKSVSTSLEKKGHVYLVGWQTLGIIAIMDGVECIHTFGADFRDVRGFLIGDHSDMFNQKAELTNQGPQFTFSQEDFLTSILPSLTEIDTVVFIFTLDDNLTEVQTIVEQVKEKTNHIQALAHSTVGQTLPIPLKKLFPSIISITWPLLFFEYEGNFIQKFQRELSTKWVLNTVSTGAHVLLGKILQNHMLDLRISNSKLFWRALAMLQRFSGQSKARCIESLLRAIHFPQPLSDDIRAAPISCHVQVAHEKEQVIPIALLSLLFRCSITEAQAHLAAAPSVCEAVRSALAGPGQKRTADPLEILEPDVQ

In the case of `Cc1cccc(C#Cc2ccccc2)n1`, the outcome in experiment [1], in experiment [2] and in experiment [3] was inactive. Moreover, the max response in experiment [4] is 7.87% (inactive). In addition, the remaining parasite growth % (stronger effect = lower value) in experiment [5] came to 106%. In experiment [6], the activity, percent of control is 85.7%. In experiment [7], this compound had a parasite growth, % of DMSO control of 23.9%. Also, in experiment [8], the parasite growth remaining, % of DMSO control (lower = more inhibition) turned out to be 98.6%. Also, the parasite growth, % of control (lower = inhibition) in experiment [9] was 36.6%. In experiment [10], this compound showed a growth, % of control of 42%. Further, the cell viability, % of control (lower = more cytotoxic) in experiment [11] turned out to be 40.7%. The viability (% of control) in experiment [12] was found to be 57.2%. Besides, the Potency entry in experiment [13] was “inactive and 6.31 µM (active)”; in experiment [14], “inactive and 3.98 µM (active)”; in [15], 18.7 µM (active).

`C=C(c1ccc(C(=O)O)cc1)c1cc2c(cc1C)C(C)(C)CCC2(C)C` returned a parasite growth, % of DMSO control in experiment [7] of 70%. This compound also gave a parasite growth remaining, % of DMSO control (lower = more inhibition) in [8] of 81.7%. Further, the parasite growth, % of control (lower = inhibition) in [9] was determined as 105%. In addition, the growth, % of control in experiment [10] was determined as 76.8%. Moreover, in [11], the cell viability, % of control (lower = more cytotoxic) stood at 577%. The viability (% of control) in [12] is 89.3%. Moreover, the Potency result in experiment [13], in [14] and in experiment [16] was “inactive” each time.

Regarding `COC(=O)[C@H](Cc1ccccc1)NC(=O)[C@@H](N)CC(=O)O` (H-Asp-Phe-OMe), the max response in [17] is -13.7% (inactive) and 2.98% (inactive); in experiment [4] it was 15.3% (inactive) and 2.54% (inactive); in experiment [18], -2.43% (inactive) and -2.64% (inactive). In addition, the Potency entry in [19], in experiment [13] and in [14] was “inactive” throughout. Also, the parasite growth, % of DMSO control in experiment [7] came out at 88.6%. The parasite growth remaining, % of DMSO control (lower = more inhibition) in experiment [8] amounted to 22.1%. Moreover, the parasite growth, % of control (lower = inhibition) in [9] was 118%. For the same compound, the growth, % of control in experiment [10] worked out at 107%. In experiment [11], the cell viability, % of control (lower = more cytotoxic) was found to be 280%. Also, in experiment [12], the viability (% of control) amounted to 114%.

Take `Cc1ncc([N+](=O)[O-])n1CC(C)O` (stereo unspecified): the max response in experiment [4] is 9.98% (inactive). The same compound registered a parasite growth, % of DMSO control in experiment [7] of 94.7%. In [8], this compound came in with a parasite growth remaining, % of DMSO control (lower = more inhibition) of 95.7%. The parasite growth, % of control (lower = inhibition) in [9] came out at 94.8%. For the same compound, the growth, % of control in experiment [10] was found to be 99.2%. Further, the cell viability, % of control (lower = more cytotoxic) in [11] stood at 120%. Also, the viability (% of control) in experiment [12] amounted to 98.4%. Moreover, the Potency entry in experiment [13], in experiment [14] and in experiment [15] was “inactive” each time.
